PI5P4K alpha inh – blocks human PI5P4K alpha kinase activity | AID 652105 | PI5P4Kalpha enzyme, ADP-Glo luminescence, 60 min; hits give low values | hit rate 1.2% among 330,000 | max response, % | P48426; active = max response of -50% or lower; inconclusive = between -30% and -50%; inactive = -30% or higher; also: value at the top dose of about 77 µM; % is scaled to controls: 0 for no effect and ±100 for the full control effect
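Single end-point luminescence (ADP-Glo) quantified ADP from PI5P4Kalpha turnover; ATP 5 microM final, 1 h at RT, 0.1% CHAPS and 0.28 mM EGTA in HEPES pH 7.4.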
HP1b chromo inh – HP1-beta chromodomain-methylated histone interaction inhibition. hit rate 0.56% among 390,000. P83916. Potency, µM (highest dose often 114 µM), for inactives: top-dose activity change, negative = inhibition, hits mostly inhibitors. AlphaScreen HP1-beta / biotin-H3K9me3 peptide binding; also: potency is read from the fitted curve at half-maximal effect; nearly all actives have a fitted effect of over 70% in size
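HP1-beta protein (50 nM final) preincubated 30 min at room temperature with biotinylated H3(1-18)K9me3 peptide (50 nM) in PBS pH 7.4, 0.01% Tween-20, then compound added for 30 min. AlphaScreen streptavidin donor/nickel chelate acceptor beads (10 ug/mL final), 30 min dark, luminescence read.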
JMJD2A Tudor – blocks the human JMJD2A Tudor domain; AlphaScreen JMJD2A-Tudor / H3K4me3 peptide binding; Potency, µM (titrated, usually from 114 µM), for the others: at the top dose activity change, negative = inhibition, most hits filed as inhibitors; hit rate 4.4% among 390,000; AID 504339; also: potency is read from the fitted curve at half-maximal effect; % is scaled to controls: 0 for no effect and ±100 for the full control effect; nearly all actives have a fitted effect of over 50% in size
Target sequence (O75164 whole entry, looked up, the tested form may be a part): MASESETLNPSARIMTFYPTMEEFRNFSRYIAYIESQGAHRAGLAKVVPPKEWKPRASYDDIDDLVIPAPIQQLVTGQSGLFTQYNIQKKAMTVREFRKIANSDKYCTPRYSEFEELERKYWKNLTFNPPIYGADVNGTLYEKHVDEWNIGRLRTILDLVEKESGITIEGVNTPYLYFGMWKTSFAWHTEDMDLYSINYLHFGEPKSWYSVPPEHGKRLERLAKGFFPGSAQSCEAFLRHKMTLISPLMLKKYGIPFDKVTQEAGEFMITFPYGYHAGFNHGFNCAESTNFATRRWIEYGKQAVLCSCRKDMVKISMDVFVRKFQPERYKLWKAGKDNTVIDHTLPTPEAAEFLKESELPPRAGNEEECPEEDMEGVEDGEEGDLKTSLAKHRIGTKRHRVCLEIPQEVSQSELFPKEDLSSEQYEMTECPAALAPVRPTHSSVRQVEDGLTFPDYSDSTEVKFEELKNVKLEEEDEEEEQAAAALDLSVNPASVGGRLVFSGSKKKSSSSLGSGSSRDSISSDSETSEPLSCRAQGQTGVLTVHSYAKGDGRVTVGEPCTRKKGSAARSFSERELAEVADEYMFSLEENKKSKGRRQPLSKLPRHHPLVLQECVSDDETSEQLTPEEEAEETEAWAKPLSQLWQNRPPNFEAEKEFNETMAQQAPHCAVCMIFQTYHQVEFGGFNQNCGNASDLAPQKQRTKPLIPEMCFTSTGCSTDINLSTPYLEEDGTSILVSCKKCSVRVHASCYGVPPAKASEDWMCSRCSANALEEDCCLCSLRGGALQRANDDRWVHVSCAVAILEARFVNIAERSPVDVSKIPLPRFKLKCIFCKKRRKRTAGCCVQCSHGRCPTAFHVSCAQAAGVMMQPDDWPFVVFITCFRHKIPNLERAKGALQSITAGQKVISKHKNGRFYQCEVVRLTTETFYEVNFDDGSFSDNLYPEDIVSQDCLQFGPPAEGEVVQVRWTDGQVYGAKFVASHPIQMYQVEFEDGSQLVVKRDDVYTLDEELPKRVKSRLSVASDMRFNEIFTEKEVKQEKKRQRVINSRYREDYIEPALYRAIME
G9a inh – G9a (human) methyltransferase inhibition; Q96KQ7; G9a H3K9 monomethylation, AlphaScreen, 2 h; Potency, µM (doses to about 102 µM), for the others: at the top dose activity, negative = inhibition, hits mostly inhibitors; hit rate 8.8% among 350,000; also: potency is read from the fitted curve at half-maximal effect; % is scaled to controls: 0 for no effect and ±100 for the full control effect; nearly all actives have a fitted effect of over 75% in size
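Chemiluminescent proximity detection of H3K9 monomethylation, read after 10 min bead incubation in the dark. Reaction: 20 nM G9a, 500 nM biotin-H3K9 peptide, 20 uM SAM cofactor, 2 h, room temperature, following 15 min enzyme-compound preincubation.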
BAZ2B block – blocks human BAZ2B. AlphaScreen BAZ2B-H3K14Ac peptide displacement. Potency, µM (doses to about 114 µM), inactives show at the top dose activity change, negative = inhibition, usual class: inhibitors. hit rate 4.4% among 360,000; also: potency is read from the fitted curve at half-maximal effect; % is scaled to controls: 0 for no effect and ±100 for the full control effect; nearly all actives have a fitted effect of over 60% in size
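In this displacement format the biotinylated H3(5-23) peptide acetylated at Lys14 serves as ligand at 50 nM, with BAZ2B at 50 nM in PBS pH 7.4 containing 0.01% Tween-20. Donor and acceptor beads are 10 ug/mL final.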
PLK1 PBD block – blocks phosphopeptide binding to human PLK1 polo-box domain | Plk1 PBD binding of FITC phosphopeptide, fluorescence polarization | P53350 | Potency, µM, for the others: max response, negative = inhibition, usual class: inhibitors | AID 720504 | hit rate 2.8% among 360,000; also: potency is read from the fitted curve at half-maximal effect; series mostly up to about 57 µM; % is scaled to controls: 0 for no effect and ±100 for the full control effect; nearly all actives have a fitted effect of over 65% in size
* hit, by the source's call; u = inconclusive; x = no result given; [ ] = remark or other dose. Most compounds without a hit are left out; they make up all but 12% or so of the library. Unless noted, calls follow the shape of the dose curve; as a rule, active = well fitted curve in the direction sought with a large enough effect; inconclusive = small, poorly fitted or top-dose-only effect, or another doubt; inactive = no such curve, though single readings can be large; an effect the other way counts as inactive or inconclusive.

SMILES	PI5P4K alpha inh	HP1b chromo inh	JMJD2A Tudor	G9a inh	BAZ2B block	PLK1 PBD block
COc1cccc([C@@H]2CC=C(C(=O)O)[C@H](c3ccc(Br)cc3)N2S(=O)(=O)c2ccc(C)cc2)c1	-1	16%	-8%	x	x	-5%
CC(=O)c1ccc(N2CCN(C(=O)Cn3cnc(S(=O)(=O)N4CCCCC4)c3)CC2)cc1	-6	21%	u	12%	-35%	27µM*
Cc1ccc(OCCC(=O)N2CCN(c3ccc(O)cc3)CC2)cc1	2	-26%	14µM*	11µM*	-35%	-12%
CSc1ccc(C(=S)N2CCN(CCO)CC2)cc1	x	-16%	-8%	10µM*	5%	27µM*
COc1ccc(CCNC(=O)NCCc2c[nH]c3ccccc23)cc1OC	-1	-6%	-18%	-4%[2.33 µM]	-22%	-1%
O=C(OCC#CCSc1nnc(-c2cccc3ccccc23)o1)c1sc(Cl)c(Cl)c1Cl	x	x	5%	x	x	x
CCOc1ccc(C(=O)Nc2ccc(CN3CCOCC3)cc2)cc1Br	-5	-13%	u	-10%[59 µM]	-36%	30µM*
CCCCS(=O)(=O)/C=C\C=C/S(=O)(=O)CCCC	-5	-7%	u	u	-1%	15µM*
Cc1coc2c(C)c3oc(=O)c(CCC(=O)NCCc4ccccc4)c(C)c3cc12	x	34%	-31%	5%[59 µM]	-9%	x
O=C(O)/C=C/c1cnc2ccccc2c1	-10	27%	-13%	50µM*	-15%	-8%
Nc1nc(SC2c3cccc4cccc(c34)C2NS(=O)(=O)c2ccccc2)n[nH]1 (configuration not stated)	4	u	-22%[57.1 µM]	3.2µM*	u	-24%
Cc1ccc(CCNC(=O)c2cc3sccc3n2Cc2ccc(C)cc2)cc1	x	14%	-27%	6%[59 µM]	-14%	x
O=C1NC[C@H](CCCCN2CCN(CCc3ccccc3)C(=O)C2=O)N(CCc2ccccc2)C1=O	1	x	x	x	x	2%
Cc1oc(C(C)(C)C)cc1C(=O)Nc1ccc(N2CCOCC2)cc1	4	-10%	-17%	45µM*	-25%	0%
Cc1ccc(S(=O)(=O)N2CC(O)CC2C(=O)OCC(=O)Nc2ccc([N+](=O)[O-])cc2C(F)(F)F)cc1C (configuration not stated)	2	8%	-21%	x	x	-3%
COc1ccc([N+](=O)[O-])c(S(=O)(=O)c2ccccc2)n1	-16	40%	-26%	11µM*	-18%	9.5µM*
Cc1[nH]c2ccccc2c1C(c1ccncc1)N1CCN(c2ccccc2F)CC1 (configuration not stated)	15	-22%	u	11µM*	u	-24%
CCN(CC)C(=O)C1CCCN(C/C=C/c2ccccc2[N+](=O)[O-])C1 (configuration not stated)	-8	u	3.2µM*	35µM*	u	-2%
CC(=O)c1ccc(N2CCN(S(=O)(=O)c3ccc4c5c3CC(=O)N5CC(C)S4)CC2)cc1 (configuration not stated)	-13	17%[57 µM]	-18%	45µM*	-21%[57.1 µM]	-8%
CN(Cc1ccccc1N1CCCC1)C(=O)c1cc2ccccc2o1	0	u	40µM*	x	x	2%
O=C(/C=C/c1cccs1)Nc1ccc(N2CCOCC2)c(S(=O)(=O)Nc2cc(Cl)ccc2Cl)c1	1	4%	-20%	56µM*	-27%	-12%
C/C(=N\Nc1cccc(Cl)c1)c1ccc(-n2ccnc2)cc1	-10	5%	u	7.9µM*	u	-12%
CC(=O)N1C[C@H]2CON(C)[C@H]2C[C@H]1c1ccc(-c2ccc(C#N)cc2)cc1	-1	x	x	x	x	4%
Cc1sc(/N=C/c2c(O)ccc3ccccc23)c(C#N)c1C	x	x	x	10µM*	3%	x
CCOC(=O)c1cnc2oc3ccccc3n2c1=O	-30	-17%	-16%	x	18%	-16%
SMILES	PI5P4K alpha inh	HP1b chromo inh	JMJD2A Tudor	G9a inh	BAZ2B block	PLK1 PBD block
CCN(CC)C(=O)N1CCc2ccccc21	-17	-2%	-31%	x	-6%	30µM*
CCOc1ccc(NC(=O)Cn2c(=O)n(CCCCCC(=O)NCc3ccccc3)c(=O)c3sccc32)cc1	x	28%	4%	1%[59 µM]	-20%	x
NC(=O)C[C@@H]1N[C@]2(C(=O)Nc3ccccc32)[C@@H]2C(=O)N(c3cc(C(F)(F)F)ccc3Cl)C(=O)[C@H]12	x	33%	-19%	50µM*	-2%	-1%
COc1cccc(-c2nc(SCC(=O)Nc3ccc4c(c3)OCO4)c(-c3ccccc3)[nH]2)c1	x	u	u	8.9µM*	u	x
COC(=O)C1=C(O)/C(=C\c2sccc2C)N=C1C	2	12%	-4%	17%	-22%	-2%
CC1CCCN(C(=O)C(C)Nc2cc(Cl)ccc2N2CCOCC2)C1 (configuration not stated)	0	2%	u	40µM*	u	u
Cc1ccc(NS(=O)(=O)c2ccc(-c3cc(C)no3)cc2)c(Br)c1	x	46%	9%	u	-1%	x
COc1ccc([C@@H]2[C@H]3C(=O)N(c4cccc(C(F)(F)F)c4)C(=O)[C@H]3ON2C)cc1	7	34%	-3%	45µM*	14%	0%
COc1ccc(-c2nc3cnc(OC)nc3n(C3CC3)c2=O)cc1	x	x	x	-8%[12.7 µM]	x	x
CCOC(=O)C1CCCN(C(=O)c2cc(OC)ccc2Br)CC1 (configuration not stated)	1	x	x	x	x	-4%

Screening data as filed in PubChem.
